Measured values taken from PubChem BioAssay AID624172 (National Center for Advancing Translational Sciences (NCATS), 2012).
About 25 (0.007%) of roughly 380,000 compounds were called active. The call rests on the fitted dose curve; in most records, active means well fitted activation curve with a large enough effect; inconclusive means small, poorly fitted or top-dose-only effect; inactive means no such curve, though single readings can be large or run the other way. Not all results are given here. Square brackets hold non-standard residues; d marks the D form. Side chains are listed from the residue outwards. Peptide text beside a SMILES is read from it. * marks the point of attachment. X1 = CCC(C)C(N)C1=NC(C(=O)*)CS1; Orn = NCCC[CH](N)C(=O)O

The compounds below were run against Glucagon-like peptide 1 receptor (Homo sapiens) (UniProt P43220) (assay: qHTS of GLP-1 Receptor Agonists). Conditions: HEK293 GLP-1R CRE-luciferase, luminescence, 4-6 h, cells express a hypersensitive GLP-1R form; series mostly up to 45.6 µM.
Chain of Glucagon-like peptide 1 receptor (Homo sapiens) (P43220 whole entry, looked up): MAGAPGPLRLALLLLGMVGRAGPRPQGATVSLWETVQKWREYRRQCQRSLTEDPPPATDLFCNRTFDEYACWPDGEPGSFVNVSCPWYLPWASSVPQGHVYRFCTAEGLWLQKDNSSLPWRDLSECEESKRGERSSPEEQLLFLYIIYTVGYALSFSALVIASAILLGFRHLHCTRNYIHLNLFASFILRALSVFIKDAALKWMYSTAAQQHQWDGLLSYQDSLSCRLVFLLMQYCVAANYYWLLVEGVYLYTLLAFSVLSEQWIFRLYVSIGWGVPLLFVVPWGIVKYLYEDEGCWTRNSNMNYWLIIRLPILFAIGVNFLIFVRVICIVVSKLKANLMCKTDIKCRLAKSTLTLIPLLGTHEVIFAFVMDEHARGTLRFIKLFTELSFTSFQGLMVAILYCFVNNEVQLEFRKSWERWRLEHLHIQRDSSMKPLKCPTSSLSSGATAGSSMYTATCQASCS
Excerpt: The overall goal of this project was to develop a novel assay for discovering small molecule ligands for class B1 G protein-coupled receptors (GPCRs). Very few agonists (or inverse agonists) with generally weak activity for this entire group of physiologically important receptors are known to date. To establish proof-of-principle that this critical bottleneck can be overcome with a suitable screening approach, our studies focused on the class B1 receptor for glucagon-like peptide-1 (GLP-1R), a potential therapeutic target for diabetes and neurodegenerative disease.
The assay was developed in a "mix and measure" format using a cell-based functional readout. Toward this goal, stably transfected HEK293 cell clones were established that co-express (i) a cAMP-responsive luciferase reporter gene, and (ii) GLP-1Rs that upon ligand interaction either stimulate (agonists) or inhibit (inverse agonists) luciferase activity. In different cell lines to be used for screening, expressed GLP-1Rs are specifically optimized for high sensitivity detection of either weak agonists (hypersensitive receptor) or inverse agonists (constitutively active receptor mutant). In addition, control cell lines were developed that express either the cAMP-responsive reporter gene without recombinant GLP-1Rs (enabling initial exclusion of GLP-1R independent effects of candidate probes), or the reporter gene together with wild type GLP-1Rs (for confirmation of probe activity at this receptor), or the reporter gene in combination with the constitutively active orphan receptor GPR119 (enabling initial exclusion of GLP-1R independent inhibitory effects of candidate inverse agonists).
To that end, this assay was optimized for 1536-well format and screened against the MLSMR.
NIH Molecular Libraries Probe Production Network [MLPCN]
NIH Chemical Genomics Center [NCGC]
PI Name: Martin Beinborn, Tufts Medical Center
In a white solid 1536-well plate, 6 uL of cells are dispensed in DMEM without phenol red, 10% Nu serum, and 1% pen-strep medium. The plates are then incubated for 12 hours at 37 deg C at 5% CO2 before 23 nL of compounds are added. After a 4-6 hr incubation at37 deg C and 5% CO2, 3 uL of detection reagent are added and after a 12 min incubation at RT, a luminescent read is obtained on the ViewLux.

outcome, inactive:
COc1cccc(CNC(=O)c2ccc3c(Cl)c4c(nc3c2)CCCC4)c1, COc1cccc(C(=O)NC2(C(F)(F)F)C(=O)Nc3c2c(=O)[nH]c(=O)n3-c2ccc(C)cc2)c1 (configuration not stated), Cc1ccc(C)c(N2CCN(C(=O)CN3C(=O)COc4ccc(S(=O)(=O)N5CCCCCC5)cc43)CC2)c1, CCn1cc(C(=O)N(C)Cc2ccccc2)c(=O)c2cc(S(=O)(=O)N3CCCCCC3)ccc21, Cc1cccc(Cc2c(C)nc3nc(SCc4ccccc4Cl)nn3c2C)c1, Oc1ccccc1-c1nc2ccc(Cl)cn2c1Nc1ccc2c(c1)OCCO2, COc1cc(C(=O)Nc2ccc(OCc3cc(=O)n4cc(C)sc4n3)cc2)cc(OC)c1OC, COc1ccc(NC(=O)C2CCCN(S(=O)(=O)c3cccc4nonc34)C2)cc1Cl (configuration not stated), CCC(C)[C@@H](N)C(=O)O (some centres not stated), CCCc1c2oc(C(=O)O)cc(=O)c2cc2c(=O)cc(C(=O)O)n(CC)c12, CCCCCCCCCCCCCCCCO, O=S(O)CNc1ccc(S(=O)(=O)c2ccc(NCS(=O)O)cc2)cc1, CCCN(CC)[C@@H](CC)C(=O)Nc1c(C)cccc1C, CN1CC(O)c2cc(N=NC(N)=O)c(O)cc21 (configuration not stated), O=C(Cn1nc(C(F)(F)F)c2c1CCCC2)Nc1ccc(Cl)cc1, CCOc1ccc(OCC)c(NC(=O)CN(c2ccc(C)cc2)S(=O)(=O)c2c(C)n[nH]c2C)c1, CCOC(=O)c1ccc(NC2=CC(c3ccc(OCC)cc3)N(c3ccc(C(=O)OCC)cc3)C2=O)cc1 (configuration not stated), CN(Cc1ccccc1)c1ncnc2onc(-c3ccc(F)cc3)c12, O=C(Nc1ccc(O)cc1)c1ccccc1O, O=P(O)(O)OC[C@H](O)CO, COc1cccc(NC(=O)C2CCN(c3cc(C)nc4c(-c5ccc(Cl)cc5)c(C)nn34)CC2)c1, COC(=O)CC1Oc2ccccc2-n2cc(-c3ccccc3)nc21 (configuration not stated), CCOC(=O)c1cccc(NS(=O)(=O)c2cn(C)c(C)n2)c1, CCOc1ccc(N(CC)C(=O)C2CCN(S(=O)(=O)c3cccc4nonc34)CC2)cc1, COc1ccnc(C[S@@](=O)[C@@H]2Nc3ccc(OC(F)F)cc3N2)c1OC, O=C(Nc1c(-c2ccc(F)cc2)nc2ccccn12)c1cccc(F)c1, CC1(C)OC2CO[C@]3(COS(N)(=O)=O)OC(C)(C)OC3C2O1 (some centres not stated), COC(=O)c1scc(-c2ccccc2)c1S(=O)(=O)Nc1ccccc1, COc1ccc(C)cc1NC(=O)C(=O)NCCc1sc(-c2cccc(C)c2)nc1C, COc1ccc(-c2noc(CCC(=O)N(C)c3ccccc3C)n2)cc1, C/C=C/C=N/NC(=O)c1ccncc1, COc1ccc2cc(CNc3ccc(OC)c(OC)c3)c(=O)n(CC(=O)Nc3ccccc3F)c2c1, COc1cc2[nH]c(C)c(CCN3CCN(c4ccccc4)CC3)c2cc1OC, COC(=O)C1=C(c2ccccc2)c2ccccc2S(=O)(=O)N1CC(=O)Nc1ccccc1C(F)(F)F, COc1cc(C(CC(=O)NCCC(C)C)N2Cc3ccccc3C2=O)cc(OC)c1OC (configuration not stated), CC1(C)[C@H](O[C@H]2O[C@H](C(=O)O)[C@@H](O)[C@H](O)[C@H]2O[C@@H]2O[C@H](C(=O)O)[C@@H](O)[C@H](O)[C@H]2O)CC[C@@]2(C)[C@H]1CC[C@]1(C)[C@H]2C(=O)C=C2[C@H]3C[C@@](C)(C(=O)O)CC[C@]3(C)CC[C@]21C, CCc1cccc(NC(=O)CSc2nccn2C)c1, CO[C@H]1C[C@@H](O[C@@H]2[C@@H](C)O[C@@H](O[C@@H]3/C(C)=C/CC4C[C@@H](C[C@]5(C=C[C@@H](C)[C@H](C6CCCCC6)O5)O4)OC(=O)[C@@H]4C=C(C)[C@@H](O)[C@H]5OC/C(=C\C=C\[C@@H]3C)[C@]54O)C[C@H]2OC)O[C@@H](C)[C@@H]1O, CCC(C)C(N)C1=NC(C(=O)NC(CC(C)C)C(=O)NC(CCC(=O)O)C(=O)NC(C(=O)NCCCCC2NC(=O)C(CC(N)=O)NC(=O)C(CC(=O)O)NC(=O)C(Cc3cnc[nH]3)NC(=O)C(Cc3ccccc3)NC(=O)C(C(C)CC)NC(=O)C(CCCN)NC2=O)C(C)CC)CS1 (stereo not drawn) (cyclo(DNK([Ile-Glu-Leu-X1])[Orn]IFH); configuration not given here), COc1ccc(Cl)cc1NC(=O)Cn1c(=O)c2ccccc2n2nncc12, Cc1ccc(CNC(=O)Cn2c(=O)ccc3cc(S(=O)(=O)N4CCCC4)ccc32)cc1, CCc1ccccc1NC(=O)Cn1c(=O)n(-c2cccc(C)c2)c(=O)c2c1c1cc(OC)ccc1n2C, CCOc1ccc(NS(=O)(=O)c2ccc(N)cc2)nn1, Cc1ccc(-c2nnc(SCc3ccccc3C)o2)cc1, O=C(/C=C/c1cccc(F)c1)NC1CC1, CCOC(=O)c1ccccc1NC(=O)CCc1c(C)nc2c(c1C)c(=O)n(C)c(=O)n2C, Cc1cc(C)cc(NC(=O)Cn2c(=O)c3ccccc3n3nncc23)c1, FCOC(C(F)(F)F)C(F)(F)F, COc1ccccc1N1CCN(c2ncnc3onc(-c4ccc(F)cc4)c23)CC1, Cc1ccc(C)c(N2CCN(S(=O)(=O)c3ccc4c(c3)C(C(C)C)C(=O)N4)CC2)c1 (configuration not stated), NCCCCC(N)C(=O)O (configuration not stated), Cn1c(=O)nc2n(-c3ccc(Br)cc3)c3cccc(Cl)c3cc-2c1=O, Cc1ccc(-n2nnnc2CNC(=O)c2ccccc2C)cc1C, COc1ccc(NC(=O)Cn2c(=O)n(Cc3ccc(C(=O)NCc4ccccc4Cl)cc3)c(=O)c3ccccc32)cc1, Cc1cccc(NC(=O)CSc2nc3c([nH]c4ccccc43)c(=O)n2-c2cc(C)cc(C)c2)c1, CC1(C)OC2CC(=O)OC[C@@]23C1CC(=O)[C@]1(C)C3CC[C@@]2(C)C(c3ccoc3)OC(=O)C3O[C@@]321 (some centres not stated), Cc1ccc(C(=O)CSc2nc(-c3ccccc3)nc3c2CCCC3)c(C)c1
